PubChem BioAssay (Tox21)
Where “and” joins values, the source holds several entries; their conditions need not be identical. Equal entries are not always repeated. Records with an inconclusive call do not appear. Where a call stands in place of a potency, no number is given. Calls of active or inactive are those of the source. Unless noted, the call rests on the fitted dose curve; in most records, active means well fitted curve in the direction sought with a large enough effect in the repeat runs; inconclusive means weak or mixed curves; inactive means no such curve, though single readings can be large; an effect the other way counts as inactive or inconclusive.

What was measured:
[1] = qHTS assay to identify small molecule antagonists of the estrogen related receptor (ERR) signaling pathway from Tox21 library - cell viability counter screen (AID 1224834); further: nearly all actives have a fitted effect of over 30% in size
Summary of the method: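 Viability readout (CellTiter-Fluor fluorescence, 30 min at 37 C) multiplexed with the ERR assay; cells treated 17.5 h at 37 C with compounds delivered in DMSO.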

[2] = qHTS assay to identify small molecule agonists of the constitutive androstane receptor (CAR) signaling pathway - cell viability counter screen (AID 1224836); further: series mostly up to about 92 µM; nearly all actives have a fitted effect of over 45% in size
Summary of the method: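 Cells were seeded and incubated 4 hrs. Compounds were added across 15 concentrations together with PK11195 at 0.75 uM final. Plates were incubated 23 hrs at 37 C. CellTiter-Fluor was added and fluorescence measured.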

[3] = qHTS assay to identify small molecule antagonists of the constitutive androstane receptor (CAR) signaling pathway - cell viability counter screen (AID 1224837); further: series mostly up to about 92 µM; nearly all actives have a fitted effect of over 45% in size
Summary of the method: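 Fluorescence from CellTiter-Fluor served as the viability signal. Human hepatoma HepG2 cells stably bearing hCAR and CYP2B6-2.2kb received compound plus CITCO (50 nM final) for 23 hr.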

[4] = qHTS assay to identify small molecule antagonists of the estrogen related receptor signaling pathway with the pleiotropic PPARgamma coactivator (PGC) from Tox21 10K library - cell viability counter screen (AID 1224840; active means well fitted cell-killing curve with a large enough effect in the repeat runs, not every such curve was filed as active; further: nearly all actives have a fitted effect of over 40% in size)
Summary of the method: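 Compounds in DMSO, alongside positive and negative controls, were pinned onto PGC/ERR cells (2,000 per well). Exposure lasted 17.5 hours at 37 C, followed by a 30-minute CellTiter-Fluor incubation and fluorescence reading.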

[5] = qHTS assay to identify small molecule antagonists of the estrogen related receptor signaling pathway with the pleiotropic PPARgamma coactivator (PGC) from Tox21 10K library (AID 1224841; call rule not given here; further: series mostly up to about 92 µM; actives are mostly falling curves and most rising ones were filed inactive; nearly all actives have a fitted effect of over 50% in size)
Summary of the method: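 Compound exposure ran 18 hours at 37 C in PGC/ERR cells (2,000/well) that had first rested 6 hours in a 37 C/5% CO2 incubator. Luciferase activity was then detected with One-Glo after a 30-minute room-temperature step.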

[6] = qHTS assay to identify small molecule agonists of the estrogen related receptor signaling pathway with the pleiotropic PPARgamma coactivator (PGC) from Tox21 10K library (AID 1224842); further: nearly all actives have a fitted effect of over 15% in size
Summary of the method: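 PGC/ERR reporter cell line, 2,000 cells per well, incubated 6 h at 37 C before 23 nL compound in DMSO was added. After 18 h at 37 C, One-Glo luminescence read following 30 min at room temperature.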

[7] = qHTS assay to identify small molecule agonists of the hypoxia (HIF-1) signaling pathway - cell viability counter screen (AID 1224844; calls by dose curve; further: nearly all actives have a fitted effect of over 50% in size)
Summary of the method: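 Luminescent ATP content (CellTiter-Glo, 30 min, room temperature) served as the viability measure in HRE-bla ME-180 cells exposed to compounds for 17 hrs in low-serum medium (0.5% dialyzed FBS).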

[8] = qHTS assay to identify small molecule agonists of H2AX (AID 1224845; active means well fitted activation curve with a large enough effect in the signal ratio in the repeat runs, not every such curve was filed as active; the % refers to the signal ratio)
Summary of the method: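 Wild-type CHO-K1 cells, plated overnight, exposed 3hr at 37C to 15 concentrations (0.76% DMSO final). Lysed, then HTRF anti-pH2AX (S139) cryptate and anti-H2AX-d2 antibodies, 24 hr room temperature; 665/620 nm emission read.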

[9] = qHTS assay to identify small molecule agonists of the hypoxia (HIF-1) signaling pathway (AID 1224846; active means well fitted activation curve with a large enough effect in the signal ratio in the repeat runs, not every such curve was filed as active; the % refers to the signal ratio)
Summary of the method: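 Measured by blue/green FRET after loading CCF4-AM: beta-lactamase expressed from a hypoxia response element in ME-180 cells. Test agents were delivered in DMSO and left 17 hrs; cells had been plated 5 hrs earlier in low-serum (0.5% dialyzed FBS) medium.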

[10] = qHTS assay to identify small molecule agonists of the estrogen related receptor (ERR) signaling pathway from Tox21 library (AID 1224849; calls by dose curve; further: nearly all actives have a fitted effect of over 15% in size)
Summary of the method: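 We plated ERR reporter cells, waited 6 h, added compounds in DMSO by pin tool and incubated them 18 h at 37 C. ONE-Glo was then added and luminescence read after 30 min.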

[11] = qHTS RealTime-Glo MT Cell Viability Assay in HepG2 cells - 24 hour (AID 1224867); further: nearly all actives have a fitted effect of over 50% in size
Summary of the method: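 Cells + NanoLuc/prosubstrate dispensed (600 cells/well) → 5 h at 37 C/5% CO2 → compounds in DMSO transferred → 40 h incubation at 37 C, luminescence read at 0, 8, 16, 24, 32, 40 h.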

[12] = qHTS RealTime-Glo MT Cell Viability Assay in HEK293 cells - 32 hour (AID 1224868); further: nearly all actives have a fitted effect of over 50% in size; further: potency means the concentration at half of the fitted maximal effect
Summary of the method: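 Tox21 10K qHTS, HEK293, 600 cells/well, RealTime-Glo reagent co-dispensed with cells; 5 h preincubation, compound by pintool, 37 C, luminescence at 0–40 h.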

[13] = molecular target: Nuclear receptor subfamily 1 group I member 3 (Homo sapiens) (UniProt Q14994); test: qHTS assay to identify small molecule antagonists of the constitutive androstane receptor (CAR) signaling pathway (AID 1224838);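 further: HepG2 cells stably expressing hCAR with CYP2B6 luciferase reporter stimulated by CITCO; nearly all actives have a fitted effect of over 40% in size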
Sequence of Nuclear receptor subfamily 1 group I member 3 (Homo sapiens) (Q14994 whole entry, looked up): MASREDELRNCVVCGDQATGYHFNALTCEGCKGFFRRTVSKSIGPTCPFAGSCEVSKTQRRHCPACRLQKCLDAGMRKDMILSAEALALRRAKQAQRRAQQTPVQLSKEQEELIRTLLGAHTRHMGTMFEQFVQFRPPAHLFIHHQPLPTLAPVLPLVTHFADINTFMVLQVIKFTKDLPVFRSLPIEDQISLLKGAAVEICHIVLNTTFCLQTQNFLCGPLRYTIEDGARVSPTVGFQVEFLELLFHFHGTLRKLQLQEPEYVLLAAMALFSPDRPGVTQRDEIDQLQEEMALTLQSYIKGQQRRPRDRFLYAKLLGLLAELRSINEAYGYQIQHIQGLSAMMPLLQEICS
Summary of the method: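 Quantitative HTS in double-stable HepG2-CYP2B6-hCAR cells. After 4 h plating, cells get compound (15 concentrations) and CITCO at 50 nM final, incubate 24 h at 37 C, then ONE-Glo luminescence is read.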

[14] = molecular target: Nuclear receptor subfamily 1 group I member 3 (Homo sapiens) (UniProt Q14994); test: qHTS assay to identify small molecule agonists of the constitutive androstane receptor (CAR) signaling pathway (AID 1224839);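 further: HepG2 cells stably carrying human CAR and a CYP2B6 luciferase reporter; series mostly up to about 92 µM; nearly all actives have a fitted effect of over 15% in size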
Summary of the method: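 Cells were plated and incubated 4 hrs, then dosed with compounds at 15 concentrations. PK11195 was added to 0.75 uM final. After 24 hrs at 37 C, luciferase luminescence was measured.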

[15] = molecular target: Thyrotropin receptor (Homo sapiens) (UniProt P16473); test: qHTS assay to identify small molecule agonists of the thyroid stimulating hormone receptor (TSHR) signaling pathway (AID 1224843; calls by dose curve; further: nearly all actives have a fitted effect of over 45% in size)
Sequence of Thyrotropin receptor (Homo sapiens) (P16473 whole entry, looked up): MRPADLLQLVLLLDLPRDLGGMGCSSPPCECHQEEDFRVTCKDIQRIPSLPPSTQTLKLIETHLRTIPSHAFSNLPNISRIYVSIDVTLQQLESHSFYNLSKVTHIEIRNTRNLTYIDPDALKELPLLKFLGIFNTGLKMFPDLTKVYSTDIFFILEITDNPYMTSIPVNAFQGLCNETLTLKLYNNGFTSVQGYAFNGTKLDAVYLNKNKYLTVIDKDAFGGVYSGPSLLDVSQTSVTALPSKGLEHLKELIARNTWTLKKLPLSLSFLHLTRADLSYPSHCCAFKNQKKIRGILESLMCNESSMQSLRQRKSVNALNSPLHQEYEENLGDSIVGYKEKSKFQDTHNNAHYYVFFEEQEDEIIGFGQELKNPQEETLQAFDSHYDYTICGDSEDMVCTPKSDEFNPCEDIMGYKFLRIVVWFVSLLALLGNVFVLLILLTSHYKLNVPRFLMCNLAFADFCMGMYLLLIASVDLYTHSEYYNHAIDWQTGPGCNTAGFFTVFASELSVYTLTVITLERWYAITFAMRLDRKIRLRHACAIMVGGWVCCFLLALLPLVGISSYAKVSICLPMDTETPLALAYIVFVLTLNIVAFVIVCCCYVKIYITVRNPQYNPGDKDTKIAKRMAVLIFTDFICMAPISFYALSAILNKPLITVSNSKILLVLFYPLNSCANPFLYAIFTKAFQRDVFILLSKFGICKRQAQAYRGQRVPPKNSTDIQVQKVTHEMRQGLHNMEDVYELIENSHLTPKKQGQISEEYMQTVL
Summary of the method: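 TSHR-HEK293 cells in agonist mode, 30 min room-temperature step, then cAMP measured by competitive HTRF (cAMP-d2 with anti-cAMP cryptate) after 1 h at room temperature. Tested at 15 concentrations in triplicate.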

[16] = qHTS assay to identify small molecule agonists of H2AX - cell viability counter screen (AID 1224847; calls by dose curve; further: top concentration of the series differs between compounds; nearly all actives have a fitted effect of over 30% in size)
Summary of the method: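 Cytotoxicity counter screen in wild-type CHO-K1 cells: a 3 hr compound treatment at 37C across 15 concentrations, followed by CellTiter-Glo luminescence to gauge viable cells.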

[17] = qHTS assay to identify small molecule antagonists of the estrogen related receptor (ERR) signaling pathway from Tox21 library (AID 1224848); further: nearly all actives have a fitted effect of over 50% in size
Summary of the method: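 ERR reporter cell line (from NTP) seeded 2,000 cells/well, rested 6 h at 37 C/5% CO2, then pin-dosed with compounds in DMSO. After 18 h at 37 C, ONE-Glo added; luminescence read after 30 min at room temperature.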

[18] = A CellTox Green Cytotoxicity Assay to monitor cytotoxicity in HEK293 cells - 0 hour (AID 1224869); further: nearly all actives have a fitted effect of over 50% in size
Summary of the method: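 Each value comes from one timepoint of a single continuous run in which HEK293 cells with CellTox Green were exposed to compound for up to 40 h at 37 C, dye fluorescence rising with cell death.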

[19] = molecular target: Luciferin 4-monooxygenase (Photinus pyralis) (UniProt P08659); test: qHTS assay to identify small molecule inhibitors of firefly luciferase (AID 1224835); further: series mostly up to about 120 µM; nearly all actives have a fitted effect of over 25% in size
Sequence of Luciferin 4-monooxygenase (Photinus pyralis) (P08659 whole entry, looked up): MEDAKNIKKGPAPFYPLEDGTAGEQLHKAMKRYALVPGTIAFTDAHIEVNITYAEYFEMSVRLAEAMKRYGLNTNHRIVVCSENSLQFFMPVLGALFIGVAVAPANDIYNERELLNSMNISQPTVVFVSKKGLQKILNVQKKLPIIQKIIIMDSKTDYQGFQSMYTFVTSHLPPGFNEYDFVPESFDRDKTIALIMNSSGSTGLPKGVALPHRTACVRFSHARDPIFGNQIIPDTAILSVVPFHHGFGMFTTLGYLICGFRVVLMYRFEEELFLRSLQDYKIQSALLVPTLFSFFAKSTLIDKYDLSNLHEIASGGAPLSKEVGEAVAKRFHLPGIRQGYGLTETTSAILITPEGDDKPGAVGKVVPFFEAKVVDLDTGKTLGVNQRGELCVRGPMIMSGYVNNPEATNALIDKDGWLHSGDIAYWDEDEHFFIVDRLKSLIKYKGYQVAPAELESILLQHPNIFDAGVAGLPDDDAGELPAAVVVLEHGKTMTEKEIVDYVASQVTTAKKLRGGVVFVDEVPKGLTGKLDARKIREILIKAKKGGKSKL
Summary of the method: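 Biochemical qHTS: compounds run as interplate titrations against purified firefly enzyme, with D-luciferin and ATP each at its KM concentration. Light output recorded by CCD imaging.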

| Compound | Potency [1] | Potency [2] | Potency [3] | Potency [4] | Potency [5] | outcome [6] | outcome [7] | outcome [8] | outcome [9] | outcome [10] | Potency [11] | Potency [12] | outcome [13] | Potency [14] | outcome [15] | outcome [16] | outcome [17] | outcome [18] | Potency [19] |
| --- | --- | --- | --- | --- | --- | --- | --- | --- | --- | --- | --- | --- | --- | --- | --- | --- | --- | --- | --- |
| CN(C)c1ccc(Cc2ccc(N(C)C)cc2)cc1 | inactive | inactive | inactive | inactive | inactive | inactive | inactive | inactive | inactive | inactive | inactive | 22 µM (active) and 21.9 µM (active) | – | – | – | – | – | – | – |
| CC1(C)NC(=O)NC1=O | inactive | inactive | inactive | – | inactive | inactive | inactive | inactive | inactive | inactive | inactive | inactive | inactive | inactive | inactive | inactive | inactive | inactive | – |
| CCCCCCO | inactive | inactive | inactive | inactive | – | – | inactive | inactive | inactive | – | inactive | inactive | inactive | inactive | inactive | inactive | – | inactive | – |
| Nc1nc(N)nc(-c2ccccc2)n1 | inactive | inactive | inactive | – | – | – | inactive | inactive | inactive | – | inactive | inactive | inactive | inactive | inactive | inactive | – | inactive | – |
| COc1ccccc1OCC(O)CO (stereo not given) | inactive | inactive | inactive | inactive | – | – | inactive | – | – | – | inactive | inactive | – | – | inactive | inactive | – | inactive | – |
| CC(O)CC(C)(C)O (stereo not given) | inactive | inactive | inactive | inactive | – | – | inactive | – | inactive | – | inactive | inactive | – | – | – | inactive | – | inactive | – |
| C=C(C)C(=O)OCC(C)C | inactive | inactive | inactive | inactive | – | – | inactive | – | inactive | – | inactive | inactive | – | – | inactive | inactive | – | – | – |
| CC(=O)OCc1ccccc1 | inactive | inactive | inactive | – | – | – | inactive | – | inactive | – | inactive | inactive | – | – | inactive | inactive | – | – | – |
| CC1(C)OC[C@@H]2O[C@@]3(C(=O)O)OC(C)(C)O[C@H]3[C@@H]2O1 | inactive | inactive | inactive | inactive | – | – | inactive | – | inactive | – | inactive | inactive | inactive | inactive | inactive | inactive | – | – | – |
| CCCCCCCO | inactive | inactive | inactive | inactive | – | – | inactive | – | inactive | – | inactive | inactive | inactive | inactive | inactive | inactive | – | – | – |
| CC(=O)OCc1ccco1 | inactive | inactive | inactive | – | inactive | inactive | inactive | inactive | inactive | inactive | inactive | inactive | inactive | inactive | inactive | inactive | inactive | – | – |
| Clc1ccccn1 | inactive | inactive | inactive | inactive | – | – | inactive | – | inactive | – | inactive | inactive | – | – | inactive | inactive | – | inactive | – |
| C=CCCCCCCCCC(=O)O | inactive | inactive | inactive | – | – | – | inactive | inactive | inactive | – | inactive | inactive | – | – | inactive | inactive | – | inactive | – |
| Nc1ccc(Cl)c(N)c1 | – | inactive | inactive | inactive | – | – | inactive | inactive | inactive | – | inactive | inactive | – | – | inactive | inactive | – | inactive | inactive |
| CC(CCO)CC(C)(C)C (stereo not given) | inactive | inactive | inactive | inactive | – | – | inactive | – | inactive | – | inactive | inactive | – | – | inactive | inactive | – | inactive | – |
| CC(C)CC(C)O (stereo not given) | inactive | inactive | inactive | inactive | – | – | inactive | – | inactive | – | inactive | inactive | inactive | inactive | inactive | inactive | – | inactive | – |
| OCc1cccc(Oc2ccccc2)c1 | inactive | inactive | inactive | – | – | – | inactive | inactive | inactive | – | inactive | inactive | inactive | inactive | inactive | inactive | – | inactive | – |
| CC(C)c1cccc(C(C)C)c1 | inactive | inactive | inactive | inactive | inactive | inactive | inactive | – | inactive | inactive | inactive | inactive | – | – | inactive | inactive | inactive | – | – |
